Data taken from the supplement of paper PMC10849652.
The full data set covers some 7,900 targets. This sample favours those with a hit. About 0.6% of all pairs of compound and target were hits. Unmarked numbers belong to inactive results.

What was measured:
Assay in all cases: log2 fold change, soluble protein after heating vs DMSO (PISA); higher = thermal stabilisation; K562 cells, 10 uM, 30 min; active = over 0.2 and 3.5 SD of the protein, either way, in both replicates (recomputed)
[1] = compound: COC1=CC=C(C=C1)CN2C=CC3=C2C=C(C=C3)C(=O)NO
How it was run: (§1)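 K562 cells at 2×10^6 cells/mL were treated with 10 μM compound for 30 min. Aliquots were heated for 3 min across 48°C-58°C, pooled, and extracted in PBS with 0.5% NP-40 at 4°C; soluble protein was the supernatant after 21,000xg for 90 min. Soluble protein was quantified by TMTpro 16plex LC-MS/MS with channel sums equalised, and reported as log2 fold change in thermal stability against DMSO controls, with values from duplicates.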

filanesib = compound: CON(C)C(=O)N1N=C(c2cc(F)ccc2F)S[C@@]1(CCCN)c1ccccc1 [filanesib]
How it was run: as §1

zotarolimus = compound: CO[C@H]1C[C@@H]2CC[C@@H](C)[C@@](O)(O2)C(=O)C(=O)N2CCCC[C@H]2C(=O)O[C@H]([C@H](C)C[C@@H]2CC[C@H](n3cnnn3)[C@H](OC)C2)CC(=O)[C@H](C)/C=C(\C)[C@@H](O)[C@@H](OC)C(=O)[C@H](C)C[C@H](C)/C=C/C=C/C=C/1C [zotarolimus]
How it was run: as §1

idasanutlin = compound: COc1cc(C(=O)O)ccc1NC(=O)[C@@H]1N[C@@H](CC(C)(C)C)[C@](C#N)(c2ccc(Cl)cc2F)[C@H]1c1cccc(Cl)c1F [idasanutlin]
How it was run: as §1

alisertib = compound: COc1cc(Nc2ncc3c(n2)-c2ccc(Cl)cc2C(c2c(F)cccc2OC)=NC3)ccc1C(=O)O [alisertib]
How it was run: as §1

[2] = compound: COc1cc2nc(-c3cc(F)ccc3O)nc(N[C@@H]3CNC[C@H]3C(C)(C)O)c2cc1OC
How it was run: as §1

gefitinib = compound: COc1cc2ncnc(Nc3ccc(F)c(Cl)c3)c2cc1OCCCN1CCOCC1 [gefitinib]
How it was run: as §1

[3] = compound: COc1cccc2cc(-c3nc([C@H]4CC[C@H](C(=O)O)CC4)n4ncnc(N)c34)[nH]c12
How it was run: as §1

lapatinib = compound: CS(=O)(=O)CCNCc1ccc(-c2ccc3ncnc(Nc4ccc(OCc5cccc(F)c5)c(Cl)c4)c3c2)o1 [lapatinib]
How it was run: as §1

pictilisib = compound: CS(=O)(=O)N1CCN(Cc2cc3nc(-c4cccc5[nH]ncc45)nc(N4CCOCC4)c3s2)CC1 [pictilisib]
How it was run: as §1

[4] = compound: CS(=O)(=O)c1ccc(-c2cnc(N)c(C(=O)Nc3ccccc3)n2)cc1
How it was run: as §1

crizotinib = compound: C[C@@H](Oc1cc(-c2cnn(C3CCNCC3)c2)cnc1N)c1c(Cl)ccc(F)c1Cl [crizotinib]
How it was run: as §1

[5] = compound: C[C@@H]1COCCN1C2=NC(=NC(=C2)C3(CC3)S(=O)(=O)C)C4=C5C=CNC5=CC=C4
How it was run: as §1

[6] = compound: C[C@H](C1=CC=C(C=C1)C(=O)NC2=C3C=CNC3=NC=C2)N
How it was run: as §1

duvelisib = compound: C[C@H](Nc1ncnc2nc[nH]c12)c1cc2cccc(Cl)c2c(=O)n1-c1ccccc1 [duvelisib]
How it was run: as §1

gandotinib = compound: Cc1cc(Nc2cc(CN3CCOCC3)c3nc(C)c(Cc4ccc(Cl)cc4F)n3n2)n[nH]1 [gandotinib]
How it was run: as §1

tozasertib = compound: Cc1cc(Nc2cc(N3CCN(C)CC3)nc(Sc3ccc(NC(=O)C4CC4)cc3)n2)n[nH]1 [tozasertib]
How it was run: as §1

[7] = compound: Cc1cc(SCc2sc(-c3ccc(C(F)(F)F)cc3)nc2C)ccc1OCC(=O)O
How it was run: as §1

doramapimod = compound: Cc1ccc(-n2nc(C(C)(C)C)cc2NC(=O)Nc2ccc(OCCN3CCOCC3)c3ccccc23)cc1 [doramapimod]
How it was run: as §1

ispinesib = compound: Cc1ccc(C(=O)N(CCCN)[C@@H](c2nc3cc(Cl)ccc3c(=O)n2Cc2ccccc2)C(C)C)cc1 [ispinesib]
How it was run: as §1

Sequence of UniProt P02008 (P02008 whole entry, looked up): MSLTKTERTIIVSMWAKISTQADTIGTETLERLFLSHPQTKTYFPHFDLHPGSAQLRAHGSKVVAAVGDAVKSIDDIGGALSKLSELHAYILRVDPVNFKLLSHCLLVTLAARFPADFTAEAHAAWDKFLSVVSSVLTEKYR
Sequence of UniProt Q9P2H3 (Q9P2H3 whole entry, looked up): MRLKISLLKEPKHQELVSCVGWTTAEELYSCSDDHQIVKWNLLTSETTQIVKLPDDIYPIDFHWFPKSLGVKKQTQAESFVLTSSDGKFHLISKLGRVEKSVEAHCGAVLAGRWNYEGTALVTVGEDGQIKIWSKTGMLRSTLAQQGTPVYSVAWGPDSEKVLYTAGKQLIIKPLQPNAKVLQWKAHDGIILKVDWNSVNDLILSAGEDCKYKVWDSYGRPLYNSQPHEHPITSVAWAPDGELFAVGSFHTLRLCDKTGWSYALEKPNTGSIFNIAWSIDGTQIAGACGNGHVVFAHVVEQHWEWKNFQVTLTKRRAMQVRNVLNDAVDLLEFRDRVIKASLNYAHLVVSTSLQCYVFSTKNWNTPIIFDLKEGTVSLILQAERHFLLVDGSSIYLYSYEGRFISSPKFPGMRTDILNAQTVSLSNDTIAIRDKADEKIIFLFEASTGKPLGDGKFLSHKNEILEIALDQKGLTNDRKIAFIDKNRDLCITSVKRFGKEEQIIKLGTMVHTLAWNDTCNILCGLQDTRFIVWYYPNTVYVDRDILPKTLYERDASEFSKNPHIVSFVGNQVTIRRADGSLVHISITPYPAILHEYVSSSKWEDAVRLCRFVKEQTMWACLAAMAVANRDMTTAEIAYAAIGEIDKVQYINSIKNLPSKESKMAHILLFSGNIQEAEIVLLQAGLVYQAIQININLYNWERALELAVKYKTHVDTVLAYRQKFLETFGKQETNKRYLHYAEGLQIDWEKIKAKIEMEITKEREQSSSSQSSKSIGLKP
Sequence of UniProt P09105 (P09105 whole entry, looked up): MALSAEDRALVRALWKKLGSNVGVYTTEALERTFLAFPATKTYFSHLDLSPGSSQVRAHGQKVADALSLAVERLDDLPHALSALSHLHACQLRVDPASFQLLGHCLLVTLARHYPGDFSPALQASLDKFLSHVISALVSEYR
Sequence of UniProt P52597 (P52597 whole entry, looked up): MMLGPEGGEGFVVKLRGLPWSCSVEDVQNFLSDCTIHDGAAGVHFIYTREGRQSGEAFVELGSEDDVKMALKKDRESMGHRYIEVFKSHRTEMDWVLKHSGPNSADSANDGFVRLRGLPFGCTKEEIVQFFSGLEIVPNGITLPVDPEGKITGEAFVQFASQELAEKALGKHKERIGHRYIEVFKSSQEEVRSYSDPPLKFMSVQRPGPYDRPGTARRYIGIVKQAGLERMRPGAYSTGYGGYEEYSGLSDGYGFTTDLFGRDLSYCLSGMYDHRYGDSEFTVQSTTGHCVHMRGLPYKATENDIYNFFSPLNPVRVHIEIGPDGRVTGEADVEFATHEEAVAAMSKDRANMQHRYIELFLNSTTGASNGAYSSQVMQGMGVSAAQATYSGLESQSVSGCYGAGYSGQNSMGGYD
Sequence of UniProt Q9Y3I1 (Q9Y3I1 whole entry, looked up): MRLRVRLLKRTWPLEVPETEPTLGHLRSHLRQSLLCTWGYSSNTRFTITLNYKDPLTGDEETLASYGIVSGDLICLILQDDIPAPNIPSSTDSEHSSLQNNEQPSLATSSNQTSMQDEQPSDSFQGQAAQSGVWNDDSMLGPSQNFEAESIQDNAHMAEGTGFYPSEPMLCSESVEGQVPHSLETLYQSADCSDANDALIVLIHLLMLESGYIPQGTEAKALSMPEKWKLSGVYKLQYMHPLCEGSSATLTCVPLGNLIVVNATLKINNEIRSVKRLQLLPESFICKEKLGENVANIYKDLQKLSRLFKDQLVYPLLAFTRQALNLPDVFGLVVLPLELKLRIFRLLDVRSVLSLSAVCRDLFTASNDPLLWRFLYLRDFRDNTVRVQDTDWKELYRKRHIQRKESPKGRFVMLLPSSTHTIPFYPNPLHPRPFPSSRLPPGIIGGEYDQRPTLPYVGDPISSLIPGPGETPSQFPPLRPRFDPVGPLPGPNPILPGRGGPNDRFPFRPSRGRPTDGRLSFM
Sequence of UniProt Q9NVI1 (Q9NVI1 whole entry, looked up): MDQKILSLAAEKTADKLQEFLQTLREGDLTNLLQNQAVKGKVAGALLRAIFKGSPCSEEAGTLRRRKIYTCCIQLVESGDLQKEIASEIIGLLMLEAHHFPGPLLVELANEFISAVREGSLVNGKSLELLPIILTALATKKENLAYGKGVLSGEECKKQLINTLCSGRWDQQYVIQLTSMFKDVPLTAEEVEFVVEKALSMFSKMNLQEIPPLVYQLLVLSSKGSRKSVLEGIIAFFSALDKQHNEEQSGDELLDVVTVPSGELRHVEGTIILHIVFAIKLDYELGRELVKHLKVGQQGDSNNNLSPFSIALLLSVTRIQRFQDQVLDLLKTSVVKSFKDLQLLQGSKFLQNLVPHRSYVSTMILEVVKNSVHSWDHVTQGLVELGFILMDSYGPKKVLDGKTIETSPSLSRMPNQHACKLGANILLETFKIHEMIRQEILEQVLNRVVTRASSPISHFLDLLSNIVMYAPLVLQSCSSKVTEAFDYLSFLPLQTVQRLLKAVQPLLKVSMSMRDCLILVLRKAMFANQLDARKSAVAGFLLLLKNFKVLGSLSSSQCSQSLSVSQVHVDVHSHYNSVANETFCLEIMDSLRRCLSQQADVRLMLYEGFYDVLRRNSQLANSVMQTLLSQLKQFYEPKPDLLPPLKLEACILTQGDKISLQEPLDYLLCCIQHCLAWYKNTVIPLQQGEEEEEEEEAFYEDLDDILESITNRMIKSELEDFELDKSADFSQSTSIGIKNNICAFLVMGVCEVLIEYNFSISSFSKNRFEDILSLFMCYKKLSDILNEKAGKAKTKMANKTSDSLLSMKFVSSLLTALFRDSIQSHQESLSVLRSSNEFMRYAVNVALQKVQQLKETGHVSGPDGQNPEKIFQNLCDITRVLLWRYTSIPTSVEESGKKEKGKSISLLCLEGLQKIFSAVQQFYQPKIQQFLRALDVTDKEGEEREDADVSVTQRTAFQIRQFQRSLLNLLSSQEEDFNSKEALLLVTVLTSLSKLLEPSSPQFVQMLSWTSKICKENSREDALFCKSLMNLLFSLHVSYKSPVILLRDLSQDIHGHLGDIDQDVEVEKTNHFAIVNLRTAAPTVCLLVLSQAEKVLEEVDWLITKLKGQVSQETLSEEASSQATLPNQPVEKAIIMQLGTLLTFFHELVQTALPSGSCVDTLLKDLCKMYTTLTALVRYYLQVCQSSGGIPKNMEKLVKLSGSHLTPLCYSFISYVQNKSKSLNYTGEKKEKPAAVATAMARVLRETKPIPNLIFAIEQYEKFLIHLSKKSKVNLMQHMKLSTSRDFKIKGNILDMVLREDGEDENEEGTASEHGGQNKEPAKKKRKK
Sequence of UniProt P49840 (P49840 whole entry, looked up): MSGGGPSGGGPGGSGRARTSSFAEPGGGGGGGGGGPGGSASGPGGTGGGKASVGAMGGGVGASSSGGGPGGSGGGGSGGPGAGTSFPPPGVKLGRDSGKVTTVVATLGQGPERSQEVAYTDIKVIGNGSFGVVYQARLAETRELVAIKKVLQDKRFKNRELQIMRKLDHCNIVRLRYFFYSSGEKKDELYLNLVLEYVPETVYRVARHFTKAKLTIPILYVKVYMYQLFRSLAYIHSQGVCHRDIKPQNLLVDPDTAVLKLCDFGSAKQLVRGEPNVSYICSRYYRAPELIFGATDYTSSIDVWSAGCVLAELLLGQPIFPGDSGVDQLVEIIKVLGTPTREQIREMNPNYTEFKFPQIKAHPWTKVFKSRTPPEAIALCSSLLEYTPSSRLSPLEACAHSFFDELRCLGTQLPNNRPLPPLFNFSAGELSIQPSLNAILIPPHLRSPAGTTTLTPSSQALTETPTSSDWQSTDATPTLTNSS
Sequence of UniProt P78417 (P78417 whole entry, looked up): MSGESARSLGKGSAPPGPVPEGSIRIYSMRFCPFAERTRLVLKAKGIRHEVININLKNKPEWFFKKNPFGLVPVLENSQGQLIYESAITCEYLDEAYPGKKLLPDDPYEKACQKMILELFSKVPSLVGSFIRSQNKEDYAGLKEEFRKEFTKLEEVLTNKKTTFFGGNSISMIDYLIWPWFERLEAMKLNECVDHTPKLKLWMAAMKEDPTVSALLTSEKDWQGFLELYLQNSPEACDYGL
Sequence of UniProt P05114 (P05114 whole entry, looked up): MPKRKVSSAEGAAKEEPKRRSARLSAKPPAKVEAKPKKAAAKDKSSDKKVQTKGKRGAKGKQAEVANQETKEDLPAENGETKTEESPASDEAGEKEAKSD
Sequence of UniProt P08754 (P08754 whole entry, looked up): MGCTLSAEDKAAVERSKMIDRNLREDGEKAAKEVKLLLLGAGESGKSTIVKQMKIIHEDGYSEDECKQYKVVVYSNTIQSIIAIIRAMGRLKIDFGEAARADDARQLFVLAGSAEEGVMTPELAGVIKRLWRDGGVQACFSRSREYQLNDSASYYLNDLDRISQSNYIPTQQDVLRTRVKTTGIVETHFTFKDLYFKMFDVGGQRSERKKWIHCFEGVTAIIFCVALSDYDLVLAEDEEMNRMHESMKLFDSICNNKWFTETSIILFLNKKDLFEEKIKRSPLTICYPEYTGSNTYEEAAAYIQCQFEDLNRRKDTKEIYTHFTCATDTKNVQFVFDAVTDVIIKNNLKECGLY

Target | log2 fold change [1] | log2 fold change (filanesib) | log2 fold change (zotarolimus) | log2 fold change (idasanutlin) | log2 fold change (alisertib) | log2 fold change [2] | log2 fold change (gefitinib) | log2 fold change [3] | log2 fold change (lapatinib) | log2 fold change (pictilisib) | log2 fold change [4] | log2 fold change (crizotinib) | log2 fold change [5] | log2 fold change [6] | log2 fold change (duvelisib) | log2 fold change (gandotinib) | log2 fold change (tozasertib) | log2 fold change [7] | log2 fold change (doramapimod) | log2 fold change (ispinesib)
FANCI (UniProt Q9NVI1) | 0.004 | -0.189 | -0.01 | -0.014 | -0.015 | -0.113 | -0.034 | 0.033 | 0.001 | 0 | -0.074 | -0.138 | 0.139 | 0 | 0.031 | -0.14 | 0.029 | 0.038 | -0.021 | -0.071
GSTO1 (UniProt P78417) | -0.015 | -0.031 | -0.017 | -0.037 | -0.063 | -0.048 | -0.001 | 0.021 | 0.02 | -0.033 | 0.047 | 0 | 0.013 | -0.072 | 0.064 | -0.017 | -0.01 | 0 | -0.02 | 0.036
GNAI3 (UniProt P08754) | -0.041 | -0.002 | -0.081 | -0.004 | -0.124 | 0.066 | 0.118 | -0.013 | 0.009 | 0.059 | 0.121 | 0.103 | -0.122 | 0.003 | 0.002 | 0.039 | -0.023 | -0.014 | 0.036 | -0.008
IFT80 isoform 3 (UniProt Q9P2H3) | -0.128 | -0.043 | 0.003 | -0.066 | -0.039 | 0.01 | -0.07 | 0.04 | -0.038 | 0.034 | -0.019 | -0.01 | 0.069 | -0.031 | 0.057 | 0.053 | -0.071 | 0.05 | 0.069 | -0.051
ICAM1 (UniProt P05362) | -0.018 | 0.132 | -0.038 | 0.042 | 0.002 | 0.08 | 0.029 | 0.104 | -0.028 | 0 | 0.052 | 0.142 | 0.026 | -0.069 | 0.024 | -0.134 | -0.062 | -0.054 | -0.012 | 0.121
HEXB (UniProt P07686) | 0.012 | -0.092 | -0.042 | 0.018 | -0.058 | 0.017 | 0.005 | 0.044 | -0.001 | 0.021 | -0.009 | -0.377 (active) | 0.058 | -0.021 | 0.008 | -0.013 | 0.012 | -0.031 | -0.007 | -0.128
HMGN1 (UniProt P05114) | 0.01 | 0.044 | -0.034 | 0.026 | -0.04 | 0.059 | -0.07 | 0.026 | -0.09 | -0.003 | -0.067 | 0.055 | -0.034 | 0.058 | -0.045 | 0.094 | 0.015 | -0.027 | 0.013 | -0.042
HBZ (UniProt P02008) | 0.012 | -0.003 | 0.035 | 0.045 | -0.077 | -0.055 | 0.003 | 0.093 | 0.007 | -0.006 | 0.017 | 0.09 | 0.174 | -0.067 | 0.045 | 0.084 | -0.005 | 0.014 | -0.005 | 0.21
HBQ1 (UniProt P09105) | -0.034 | -0.027 | 0.051 | -0.023 | -0.115 | -0.05 | 0.033 | 0.091 | 0.001 | -0.012 | -0.017 | 0.037 | 0.065 | -0.148 | 0.129 | -0.002 | 0.015 | -0.023 | -0.003 | 0.092
GSK3A (UniProt P49840) | -0.028 | -0.087 | -0.029 | -0.107 | 0.051 | 0.088 | -0.008 | 0.045 | -0.016 | 0.188 | 0.322 (active) | 0.129 | 0.053 | 0.015 | 0.044 | 0.201 | -0.006 | 0.015 | -0.039 | 0.072
HNRNPF (UniProt P52597) | 0.059 | -0.03 | 0.046 | 0.073 | 0.03 | -0.036 | -0.034 | -0.026 | 0.008 | -0.088 | -0.016 | -0.152 | 0.047 | -0.004 | -0.061 | -0.07 | 0.071 | 0.119 | -0.03 | -0.092
FBXO7 (UniProt Q9Y3I1) | 0.037 | -0.069 | -0.026 | -0.04 | -0.082 | 0.082 | -0.023 | 0.011 | -0.082 | 0.036 | 0.038 | 0.041 | 0.061 | -0.023 | 0.015 | -0.194 | -0.018 | 0.083 | -0.029 | 0.098
